# Laboratory results: the supplement of paper PMC11060735
# Counter-ions that a name gives are not always drawn. Out of some 1,800 compounds screened, about 50 (3%) showed activity. The full list was thinned out, with actives kept by preference. Unmarked numbers belong to inactive results.
# System: mouse p16Ink4a+/- lung fibroblasts (INKBRITE, bleomycin-injured)
# Test: percentage of GFP+ (p16Ink4a+) fibroblasts among all cells in well; higher = less depletion of p16Ink4a+ cells, active = 20 or less
# Settings: 1 µM; 3 days
row,Structure (SMILES),percentage of GFP+
1,CCc1c(Cl)c(O)c(Cl)c(O)c1C(=O)O[C@H]1[C@H](O)[C@H](OC)[C@H](OC/C2=C\C=C\C[C@H](O)/C(C)=C\[C@H](CC)[C@@H](O[C@@H]3OC(C)(C)[C@@H](OC(=O)C(C)C)[C@H](O)[C@@H]3O)/C(C)=C\C(C)=C/C[C@@H]([C@@H](C)O)OC2=O)O[C@@H]1C [Fidaxomicin],50.9%
2,CO/N=C(/C(=O)N[C@H]1C(=O)N2C(C(=O)O)=C(Cn3ccc(=N)n3CCO)CS[C@H]12)c1csc(N)n1 [Cefoselis Sulfate],17.3% (active)
3,C[C@]12CC[C@@H]3c4ccc(O)cc4CC[C@H]3[C@@H]1C[C@@H](O)[C@@H]2O [Estriol],49.2%
4,CN(Cc1ccc(C(C)(C)C)cc1)Cc1cccc2ccccc12 [Butenafine],51.2%
5,CO/C(O)=C1\C(C)=NC(C)=C(C(=O)O[C@@H]2CCCN(Cc3ccccc3)C2)[C@@H]1c1cccc([N+](=O)[O-])c1 [Benidipine],41.8%
6,"CCCN1CCCC[C@H]1C(=O)Nc1c(C)cccc1C [Ropivacaine, Ropivacaine Hydrochloride]",46%
7,CC(=O)SCC(Cc1ccccc1)C(=O)NCC(=O)OCc1ccccc1 (stereo unspecified) [Racecadotril],45%
8,CC1(C)CCC(C)(C)c2cc(NC(=O)c3ccc(C(=O)O)cc3)ccc21 [Tamibarotene],28.2%
9,Cn1c(=O)c(F)c(Nc2ccc(I)cc2F)c2c(=O)n(C[C@@H](O)CO)cnc21,28.4%
10,CC(C)(F)C[C@H](N[C@@H](c1ccc(-c2ccc(S(C)(=O)=O)cc2)cc1)C(F)(F)F)C(=O)NC1(C#N)CC1 [Odanacatib],44.3%
11,O=C(c1ccc(OCCN2CCCCC2)cc1)c1c(-c2ccc(O)cc2)sc2cc(O)ccc12 [Raloxifene],16.8% (active)
12,CCN(c1cc(-c2ccc(CN3CCOCC3)cc2)cc(C(=O)NCc2c(C)cc(C)nc2O)c1C)C1CCOCC1,54.5%
13,OC[C@H]1O[C@@H](n2cnc3c(O)ncnc32)[C@H](O)[C@@H]1O [Inosine],47.7%
14,CCC(C)(Oc1ccc(C2(c3ccc(OC(C)(CC)C(=O)O)cc3)CCCCC2)cc1)C(=O)O (stereo unspecified) [Clinofibrate],52.6%
15,CC(C)c1cc(C(C)C)c(CC(=O)NS(=O)(=O)Oc2c(C(C)C)cccc2C(C)C)c(C(C)C)c1 [Avasimibe],53.1%
16,C#Cc1cccc(Nc2ncnc3cc(OCCOC)c(OCCO)cc23)c1,54.2%
17,CN[C@@H](C)C(=O)N[C@H](C(=O)N1CCC[C@H]1C(=O)Nc1snnc1-c1ccccc1)C1CCCCC1,21.9%
18,CCN(Cc1ccncc1)C(=O)C(CO)c1ccccc1 (stereo unspecified) [Tropicamide],49.3%
19,OCc1c[nH]c2ccccc12 [Indole-3-carbinol],47%
20,"COc1ccc(CNC(=O)Nc2ncc([N+](=O)[O-])s2)cc1 [N-(4-Methoxybenzyl)-N'-(5-Nitro-1,3-Thiazol-2-Yl)Urea]",43.1%
21,CC(C)C1CCC(C(=O)N[C@H](Cc2ccccc2)C(=O)O)CC1 (stereo partly specified) [Nateglinide],46.5%

row,Structure (SMILES),percentage of GFP+
1,CNC(=O)[C@H](Cc1ccccc1)NC(=O)[C@H](CC(C)C)[C@H](CSc1cccs1)C(=O)NO [Batimastat],41.9%
2,CC(/C=C/C(=O)NO)=C\[C@@H](C)C(=O)c1ccc(N(C)C)cc1 [Trichostatin A],10.8% (active)
3,COc1ccc(CNc2nc(N3CCC[C@H]3CO)ncc2C(=O)NCc2ncccn2)cc1Cl [Avanafil],46.5%
4,Cc1ccc(NC(=O)c2ccc(CN3CCN(C)CC3)cc2)cc1Nc1nc(-c2cccnc2)cs1 [Masitinib],30.8%
5,CN(C)CCN(Cc1ccccc1)c1ccccn1 [Tripelennamine],45.6%
6,O=C(O)c1ccc2c(c1)nc(Nc1cccc(Cl)c1)c1ccncc12 [Silmitasertib],43.8%
7,COc1c(C)cnc(Cn2cnc3c(Cl)nc(N)nc32)c1C,7.81% (active)
8,O=C1CCc2cc(OCCCCc3nnnn3C3CCCCC3)ccc2N1 [Cilostazol],45.1%
9,Cc1cc(C)c(CNC(=O)c2cc(-c3ccc(CN4CCOCC4)cc3)cc3c2cnn3C2CCCC2)c(O)n1,49.7%
10,C=CC(=O)Nc1cccc(Sc2nc(Nc3ccc(N4CCN(C)CC4)cc3)ncc2Cl)c1,46.3%
11,Nc1cccc2c1C(=O)N(C1CCC(=O)NC1=O)C2=O (stereo unspecified) [Pomalidomide],46.7%
12,CCC(=O)Nc1cccc(Oc2nc(Nc3ccc(N4CCN(C)CC4)cc3OC)ncc2Cl)c1,42.3%
13,CCCCCCCCCC(=O)N[C@@H](Cc1c[nH]c2ccccc12)C(=O)N[C@H](CC(N)=O)C(=O)N[C@@H](CC(=O)O)C(=O)N[C@@H]1C(=O)NCC(=O)N[C@H](CCCN)C(=O)N[C@@H](CC(=O)O)C(=O)N[C@@H](C)C(=O)N[C@@H](CC(=O)O)C(=O)NCC(=O)N[C@H](CO)C(=O)N[C@@H]([C@@H](C)CC(=O)O)C(=O)N[C@@H](CC(=O)c2ccccc2N)C(=O)O[C@@H]1C [Daptomycin],37.2%
14,O=S(=O)(c1cccc2cnccc12)N1CCCNCC1 [Fasudil Hydrochloride],48.7%
15,Cc1[nH]c2ccccc2c1CCNC(=O)c1cccs1 [N-[2-(2-methyl-1H-indol-3-yl)ethyl]thiophene-2-carboxamide],39.3%
16,CC(=O)NC[C@H]1CN(c2ccc(N3CCOCC3)c(F)c2)C(=O)O1 [Linezolid],52.5%
17,CC[C@]1(O)C[C@@H]2CN(CCc3c([nH]c4ccccc34)[C@@](C(=O)OC)(c3cc4c(cc3OC)N(C=O)[C@@H]3C45CCN4CC=C[C@](CC)([C@H]45)[C@@H](OC(C)=O)[C@]3(O)C(=O)OC)C2)C1 (stereo partly specified) [Vincristine],16.5% (active)
18,NC(=O)c1noc([C@H](CCCC2CCCCC2)CC(=O)NO)n1,47%
19,CN(NC(=O)CC(=O)NN(C)C(=S)c1ccccc1)C(=S)c1ccccc1 [Elesclomol],12% (active)
20,O=C(Nc1ccccc1Br)N[C@@H]1CCN(c2ccc(C(F)(F)F)cn2)C1,39.1%
